# PNC inhibitor: inhibitors of perinucleolar compartment assembly | PC3M PTB-GFP, PNC prevalence imaging, 16 h; hits give low values | activity change (PNC), negative = inhibition, % at 10 µM | actives 3.1% (n = 140,000);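 active = readout at or below -70, meaning at least 70% loss of cells showing the perinucleolar compartment, a nuclear body marking cancer cells; inconclusive = readout between -30 and a set limit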;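 note: plate controls were DMSO wells for no effect and camptothecin positive control wells for full effect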
#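 Compounds are pinned in duplicate onto adhered PC3M cells stably expressing GFP-tagged PTB and incubated 16 h at 37 C. Cells are then fixed, nuclei stained with Hoechst, and PNC-positive cells counted.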
# TRb-SRC2 inh: TRbeta-SRC2 interaction inhibition; TRbeta-SRC2 peptide binding, fluorescence polarization; receptor liganded with 1 µM T3; Potency, µM (series often up to 106 µM), for the others: at the highest dose activity change, negative = inhibition, usual class: inhibitors; actives 0.065% (n = 280,000);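 note: potency is the fitted concentration of half-maximal effect; plate controls were bound peptide for no effect and peptide without receptor for full effect; nearly all actives have a fitted effect of over 50% in size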
# Target sequence (P10828 whole entry, looked up): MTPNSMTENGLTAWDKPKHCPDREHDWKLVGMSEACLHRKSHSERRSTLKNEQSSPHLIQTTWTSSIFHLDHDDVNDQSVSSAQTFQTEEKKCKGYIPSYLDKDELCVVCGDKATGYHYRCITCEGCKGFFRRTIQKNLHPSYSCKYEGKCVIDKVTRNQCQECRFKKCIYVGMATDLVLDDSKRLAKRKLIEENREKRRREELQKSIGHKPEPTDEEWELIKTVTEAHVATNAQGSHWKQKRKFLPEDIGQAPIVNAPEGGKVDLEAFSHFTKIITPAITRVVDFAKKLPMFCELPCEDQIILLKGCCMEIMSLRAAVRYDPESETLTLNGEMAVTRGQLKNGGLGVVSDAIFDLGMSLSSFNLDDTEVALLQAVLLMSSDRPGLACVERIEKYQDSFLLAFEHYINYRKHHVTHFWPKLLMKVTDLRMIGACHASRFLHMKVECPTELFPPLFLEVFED
#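 Compounds were added to 0.6 uM TRb ligand-binding domain and 20 nM Texas Red-labeled SRC2 peptide in Tris buffer containing 1 uM T3, incubated 5 hr at ambient temperature, then read by fluorescence polarization.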
# TR SRC2 fluor cs: counter-screen for TRb-SRC2 inhibitors: fluorescence interference; actives 0.29% (n = 280,000); Potency, µM (doses to about 106 µM), inactives show at the highest dose fluorescence change, negative = quenching; TRb/SRC2 Texas Red total fluorescence interference; active = well fitted curve in either direction with a large enough effect; inconclusive = small, poorly fitted or top-dose-only effect; note: potency is the fitted concentration of half-maximal effect
#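 Flags fluorescent or light-absorbing compounds by total fluorescence, S + 2P, at 555 nm excitation and 632 nm emission. Mixture: 20 nM Texas Red SRC2 peptide, 0.6 uM human TRb LBD, 1 uM T3, 5% DMSO; compound exposure 5 h at ambient temperature.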
# Tau fibril ThT: inhibitors of human tau fibril formation, thioflavin T binding. recombinant tau K18 P301L, heparin-induced fibrillization, ThT fluorescence. Potency, µM (highest dose often 57.4 µM), for the others: top-dose activity, negative = inhibition, actives largely listed as inhibitors. actives 2.1% (n = 270,000); note: potency is the fitted concentration of half-maximal effect; nearly all actives have a fitted effect of over 55% in size
#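 Tau K18 P301L fragment (15 uM unlabeled plus 0.24 uM Alexa 594-labeled) in 100 mM sodium acetate pH 7 with compound, fibrillization induced by 20 uM heparin for 6 hr at 37 C. Thioflavin T (30 uM) added, fluorescence read after 1 hr (ex 450, em 510 nm).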
# Tau fluor counter: counter-screen for tau fibril formation inhibitors. tau K18 P301L (four-repeat tau fragment) Alexa594 fluorescence, heparin fibrillization. Potency, µM (highest dose often 57.7 µM), for inactives: at the highest dose activity change, negative = decrease. actives 0.93% (n = 280,000). AID 1463; note: potency is the fitted concentration of half-maximal effect; nearly all actives have a fitted effect of over 55% in size
#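 Human K18 P301L tau (15 uM unlabeled plus 0.24 uM Alexa 594-labeled, final) in 100 mM sodium acetate pH 7 was mixed with compound and 20 uM heparin and incubated 6 hr at 37 C.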
# Tau FP inhib: inhibitors of human tau fibril formation. P10636. K18 P301L tau heparin fibrillization, Alexa594 FP, 6 h. Potency, µM (titrated, usually from 57.7 µM), for inactives: top-dose activity, negative = inhibition, actives largely listed as inhibitors. actives 0.39% (n = 280,000). AID 1468; note: potency is the fitted concentration of half-maximal effect; nearly all actives have a fitted effect of over 55% in size
#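 Compound effects on tau fibrillization are measured by Alexa 594 fluorescence polarization (ex 555, em 632 nm). K18 P301L tau is used at 15 uM with 0.24 uM labeled tracer, and 20 uM heparin induces aggregation over 6 hr at 37 C.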
# Active calls of the source: *; u = inconclusive; x = not tested or not shown; [ ] = dose if it differs, or a comment. This is a sample that favours compounds with a hit; in the whole collection about 4.6% have one here. Unless noted, calls come from the whole dose curve; as a rule, active = well fitted curve in the direction sought with a large enough effect; inconclusive = small, poorly fitted or top-dose-only effect, or another doubt; inactive = no such curve, though single readings can be large; an effect the other way counts as inactive or inconclusive. Unless noted, % is set by controls: 0 for no effect and ±100 for the full control effect.
SMILES,PNC inhibitor,TRb-SRC2 inh,TR SRC2 fluor cs,Tau fibril ThT,Tau fluor counter,Tau FP inhib
COc1ccc(-c2csc(NC(=O)CN3C(=O)CCC3=O)n2)cc1,x,-7%,-1%,-2%,-5%,-3%
CC(C)(C)NC(=S)N/N=C\c1ccc(-c2ccc([N+](=O)[O-])cc2)o1,x,-2%,-3%,7.1µM*,u,12%
COc1cccc(NC2=C(C#N)C(=O)NC(c3cccc(OC)c3O)S2)c1 (stereo not drawn),x,-1%,-3%,32µM*,-24%,u
COc1ccc(-c2cc3c(=O)n(CC(=O)NC4CCN(Cc5ccccc5)CC4)ncn3n2)cc1,-90*,-2%,2%,0%,4%,2%
CCc1ccccc1-n1c(SCC(=O)NC)nnc1-c1cccnc1,-122*,u,2%,14%,11%,-3%
C[c-]1[c-](C)[c-](C)[c-](C)[c-]1C.[Fe].c1cc2nccc(N3CCCC3)[c-]2c1 (stereo not drawn),x,-6%,-2%,32µM*,u,u
CC(C)C(NC(=O)C12CC3CC(CC(C3)C1)C2)C(=O)NC1=NCCS1 (stereo not drawn),33,-9%,-3%,-6%,-1%,-5%
CCOc1ccc(-c2cc(-c3nc(-c4cc(OC)c(OC)c(OC)c4)no3)[nH]n2)cc1,x,-6%,-2%,u,-25%,-4%
Cc1cccc(-n2c(SCC(=O)Nc3ncc(Cl)cc3Cl)nc3ccccc32)c1,-108*,1%,5%,-12%,-6%,8%
Cc1cc[n+](-c2[nH]c(=O)sc2/C=N/N=C(\[O-])CCn2c3ccccc3c3ccccc32)cc1,x,-1%,-2%,28µM*,u,u
CN(C)c1ccc(NC(=O)c2sc(SCC(=O)Nc3ccc(Br)cc3)nc2N)cc1,u,6%,0%,u,-15%,13%
O=C1OCCN1C(=O)[C@H]1[C@H](c2ccc(F)cc2)C(c2cccc(Cl)c2)=NN1c1ccccc1,x,4%,-3%,-4%,u,-10%
Nc1ncc(-c2nnnn2-c2ccc(Cl)cc2)c(-c2ccc(Cl)cc2)n1,-14,-6%,-4%,-4%,-12%,-6%
Cc1c(/C=N\NC(=O)c2ccc([N+](=O)[O-])cc2)cnn1C,-109*,2%,-8%,u,-4%,7%
CCOC(=O)N1CCC(N2CC34C=CC(O3)C(C(=O)O)C4C2=O)CC1 (stereo not drawn),-108*,-27%,0%,8%,14%,-1%
Cc1ccc(NC(=O)C(OC(=O)c2ccc(NC(N)=O)cc2)c2ccccc2)cc1Cl (stereo not drawn),-29,3%,-16%,u,u,13µM*
COc1ccccc1-n1c(C)nc(=O)c(-c2ccccc2)c1C,-9,8%,0%,12%,9%,1%
CN(C)S(=O)(=O)c1cccc(NC(=S)N/N=C/c2ccc(O)c(O)c2O)c1,x,3%,-6%,3.2µM*,13µM*[quencher],7.1µM*
CC(=O)c1cc(-c2ccccc2)n(CC(=O)Nc2ccc(C)c(C)c2)c1C,37,-4%,2%,-13%,-13%,-5%
O=C(Nc1nc2ccccc2s1)c1ccccc1,x,-12%,-3%,-11%,-20%,-8%
Cc1ccc(/C=N/n2c(=O)c(C(C)(C)C)nn3cnnc23)cc1,-94*,u,0.079µM*[quencher],3%,-2%,u
O=C(O)CC/C(=N\Nc1ccc(S(=O)(=O)N2CCOCC2)cc1[N+](=O)[O-])c1cccs1,x,-10%,-8%,11µM*,-17%,6%
c1ccc(-n2nnnc2OCCOc2nnnn2-c2ccccc2)cc1,7,5%,0%,1%,-7%,-3%
O=C(O)CCCC(=O)Nc1ccc(Cl)cc1,x,-2%[53 µM],3%[53 µM],2%,2%,4%
CCCCn1c(N)c(N(Cc2ccccc2OC)C(=O)COc2ccccc2C#N)c(=O)[nH]c1=O,x,2%,-4%,-9%,-11%,-9%
COc1ccc(-c2cn[nH]c2-c2ccc(OCc3ccccc3F)cc2O)cc1OC,x,10%,-2%,-11%,13µM*[quencher],u
CCOC(=O)CCn1c(=O)c2c(nc(Br)n2Cc2ccccc2)n(C)c1=O,24,-25%,1%,-11%,-13%,8%

# Source: PubChem (National Center for Advancing Translational Sciences (NCATS))
